Assay outcomes: PubChem BioAssay, National Center for Advancing Translational Sciences (NCATS)
Sampled rows, rich in hits. Any-hit rate of the full collection: about 1.8%.
HttQ103 aggreg = mutant huntingtin aggregation inhibition | PC12 HttQ103-GFP aggregates, Acumen cytometry, 40 h | Potency, µM (series often up to 46.1 µM), hits mostly inhibitors | hit rate 1.1% among 220,000; also: nearly all actives have a fitted effect of over 60% in size
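Quantitative HTS on tebufenozide-induced (100 nM) PC12 cells stably expressing polyQ103 Huntingtin exon 1–GFP. Reduction of bright GFP aggregates, detected by laser scanning cytometry after lysis, identified actives across the titration.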
HTT ATP protect = protects HTT-Q103 PC12 cells, measured by ATP | Potency, µM (highest dose often 56.4 µM), actives largely listed as activators | AID 1471 | hit rate 0.14% among 230,000 | PC12 HTT-Q103 induced, cytoprotection, ATP luminescence, 40 h; also: nearly all actives have a fitted effect of over 45% in size
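PC12 cells stably carrying ecdysone-inducible Htt exon 1 (Q103)–GFP were induced with 100 nM tebufenozide (final) alongside library compounds in a dose series. Cytoprotection was scored as retained ATP by ATPlite luminescence.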
L3MBTL1 block = L3MBTL1 (human) inhibition | Q9Y468 | hit rate 0.66% among 230,000 | AlphaScreen L3MBTL1–H3K9me1 peptide binding | Potency, µM (highest dose often 57.1 µM), hits mostly inhibitors; also: nearly all actives have a fitted effect of over 60% in size
Target sequence (Q9Y468 whole entry, looked up): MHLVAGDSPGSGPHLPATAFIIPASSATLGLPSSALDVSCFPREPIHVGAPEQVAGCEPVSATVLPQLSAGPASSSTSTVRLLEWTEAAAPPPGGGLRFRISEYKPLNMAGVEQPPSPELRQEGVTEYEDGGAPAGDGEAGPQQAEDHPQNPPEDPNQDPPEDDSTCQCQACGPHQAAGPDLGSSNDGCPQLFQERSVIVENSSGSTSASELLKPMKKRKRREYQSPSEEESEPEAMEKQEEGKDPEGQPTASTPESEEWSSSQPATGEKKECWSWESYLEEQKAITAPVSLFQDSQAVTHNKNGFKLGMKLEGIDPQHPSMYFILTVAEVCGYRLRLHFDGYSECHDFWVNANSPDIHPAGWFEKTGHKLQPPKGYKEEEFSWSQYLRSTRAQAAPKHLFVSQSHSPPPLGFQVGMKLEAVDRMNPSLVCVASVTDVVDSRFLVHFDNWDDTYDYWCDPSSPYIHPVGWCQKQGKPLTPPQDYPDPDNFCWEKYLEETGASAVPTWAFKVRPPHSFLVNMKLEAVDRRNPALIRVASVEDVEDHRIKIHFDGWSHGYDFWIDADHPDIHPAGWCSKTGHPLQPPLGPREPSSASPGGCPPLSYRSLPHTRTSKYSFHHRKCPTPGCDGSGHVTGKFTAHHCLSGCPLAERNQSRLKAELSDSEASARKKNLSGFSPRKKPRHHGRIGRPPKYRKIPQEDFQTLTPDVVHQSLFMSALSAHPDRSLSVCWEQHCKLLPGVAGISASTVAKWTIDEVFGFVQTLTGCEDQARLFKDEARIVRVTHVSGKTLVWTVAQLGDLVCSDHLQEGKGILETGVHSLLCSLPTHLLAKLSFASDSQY
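Displacement of a biotinylated histone H3(1-15) peptide monomethylated at Lys9 (75 nM) from L3MBTL1 (50 nM) was measured by AlphaScreen after a 30 min room-temperature compound incubation; cefsulodin titration served as intraplate control.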
KDM4E inh = blocks human JMJD2E demethylase activity | Potency, µM (titrated, usually from 57.1 µM), usual class: inhibitors | B2RXH2 | JMJD2E catalytic domain, FDH-coupled NADH fluorescence (FDH is formaldehyde dehydrogenase) | hit rate 1.6% among 230,000 | AID 2147; active = well fitted inhibition curve with a large enough effect, not every such curve was filed as active; inconclusive = small, poorly fitted or top-dose-only effect, or another doubt; inactive = no such curve, though single readings can be large or run the other way; also: nearly all actives have a fitted effect of over 50% in size
A number is an active result; [ ] = another dose, or the depositor's remark. Unless noted, calls follow the shape of the dose curve; as a rule, active = well fitted curve in the direction sought with a large enough effect; inconclusive = small, poorly fitted or top-dose-only effect, or another doubt; inactive = no such curve, though single readings can be large; an effect the other way counts as inactive or inconclusive.

For Cc1nc(C/C(=N\Nc2ccccc2)c2ccc(O)cc2O)cs1 the results were HttQ103 aggreg inactive, HTT ATP protect inactive, L3MBTL1 block inconclusive and KDM4E inh 14.1µM.
COCc1cc(C)nc(SCC(=O)c2ccc(O)c(O)c2)c1C#N was read as HttQ103 aggreg inactive, HTT ATP protect inactive[10 µM], L3MBTL1 block inactive and KDM4E inh 28.2µM.
For CNC(=O)[C@H](C)[C@H]1C[C@]1(C)[C@H](NC(=O)OCc1ccccc1)c1ccccc1 the results were HTT ATP protect inactive and KDM4E inh inactive.
CCOc1ccccc1C1CC(=O)Nc2cc(OC)c(OC)cc21 (stereo not drawn) was read as L3MBTL1 block inactive.
CN(C)C(=O)c1c(-c2ccccc2)oc2ccc(O)cc12 was read as HttQ103 aggreg inactive, HTT ATP protect inactive[10 µM], L3MBTL1 block inactive and KDM4E inh inconclusive.
`COc1cc(-c2nc(S(=O)(=O)c3ccc(C)cc3)c(N3CCOCC3)o2)cc(OC)c1OC` gave HttQ103 aggreg inactive, HTT ATP protect inactive[10 µM], L3MBTL1 block inactive and KDM4E inh inactive.
COc1ccc(NC(=O)CC2Sc3ncnn3C2=O)cc1 (stereo not drawn) was read as HttQ103 aggreg inactive, HTT ATP protect inactive[10 µM], L3MBTL1 block inactive and KDM4E inh 2µM.
For O=S(=O)(NC1=NCCCCC1)c1ccc2sc(NS(=O)(=O)c3ccc4ccccc4c3)nc2c1 the results were HttQ103 aggreg inactive[9.22 µM], HTT ATP protect inactive[10 µM] and KDM4E inh inactive.
`CC1(C)Cc2c(C#N)c(N3CCN(C(=O)c4ccccc4Cl)CC3)nc(-c3ccco3)c2CS1` gave HttQ103 aggreg inactive, HTT ATP protect inactive, L3MBTL1 block inconclusive and KDM4E inh inconclusive.
`O=[N+]([O-])c1ccc(N/N=C/c2sc(N3CCOCC3)nc2-c2ccccc2)c(S(=O)(=O)Nc2ccc(Cl)cc2)c1` gave HttQ103 aggreg 3.5µM, HTT ATP protect inactive, L3MBTL1 block inactive and KDM4E inh inactive.
Cc1cc(C(=O)N/N=C/c2cc(N=Nc3ccccc3)ccc2O)n[nH]1 was read as HttQ103 aggreg inconclusive, HTT ATP protect inactive[10 µM], L3MBTL1 block inactive and KDM4E inh 5µM.
Cc1cc(/C=N/n2cnnc2)c(C)n1-c1ccc(OCc2ccc(F)cc2)cc1 was read as HttQ103 aggreg 7.1µM, HTT ATP protect inactive[10 µM], L3MBTL1 block inactive and KDM4E inh inactive.
For COC(=O)C1=C(C)N(Cc2ccccc2)[C@]23O[C@](C(=O)OC)(C(=O)N2C1c1ccccc1)C(C(=O)OC)C3C(=O)OC (stereo partly drawn) the results were HTT ATP protect inactive[10 µM].
Screening Cc1ccc(S(=O)(=O)N2CCN(c3ccnc4cc(Cl)ccc34)CC2)cc1 returned HttQ103 aggreg 16µM, HTT ATP protect inactive, L3MBTL1 block inactive and KDM4E inh inconclusive.
CC1=NOC(=O)/C1=C/c1ccc(O)cc1 was read as HttQ103 aggreg inactive[9.22 µM], HTT ATP protect inactive[10 µM], L3MBTL1 block inactive and KDM4E inh 28µM.
Screening O=S(=O)(CCc1ccccc1)c1nnnn1C1CCCCC1 returned HTT ATP protect inconclusive and KDM4E inh inactive.
`C#CCOCCOCCOCCNc1nc(N2CCN(C(=O)C(Cc3cc4ccccc4[nH]3)n3cc(C(N)Cc4ccc(O)cc4)nn3)CC2)nc(N2CCN(C(=O)C(CCC(=O)O)n3cc(C(N)C(C)CC)nn3)CC2)n1` (stereo not drawn) gave L3MBTL1 block 25µM.
CC(C)=CCC/C(C)=C/CO/N=C1/C[C@@H](O)[C@@H](O)[C@@H]2[C@@H]3C(=O)N(c4cccc(Oc5ccccc5)c4)C(=O)[C@H]3CC[C@@H]12 was read as HTT ATP protect inactive[10 µM].
`Oc1ccc(F)c2cccnc12` gave HttQ103 aggreg inactive, HTT ATP protect inactive, L3MBTL1 block inconclusive and KDM4E inh 20µM.
`CN(C)CCCO[C@H]1[C@H]([C@H](O)CO)O[C@H]2OC(C)(C)O[C@@H]21` gave HTT ATP protect inactive[1.9 µM].
`Cc1nc(CC(=O)c2ccc(O)cc2O)cs1` gave HttQ103 aggreg inactive, HTT ATP protect inactive and KDM4E inh inactive.
`COc1ccc(-c2nc(C#N)c(NCCCn3ccnc3)o2)cc1OC` gave HttQ103 aggreg inactive, HTT ATP protect inactive and KDM4E inh inconclusive.
O=C(c1cc(COc2ccc(F)cc2Cl)on1)N1CCC(OCc2cccnc2)CC1 was read as HttQ103 aggreg 11µM, HTT ATP protect inactive, L3MBTL1 block inactive and KDM4E inh inactive.
Screening CO[C@@H]1COC(=O)[C@H](C)NC(=O)C/C=C\[C@@H](C)[C@H](OC)COC(=O)[C@H](C)NC(=O)C/C=C\[C@H]1C returned HTT ATP protect inactive[10 µM].
For COc1ccc(/C=N/NC(=O)CNC(=O)c2cccs2)cc1 the results were HttQ103 aggreg inactive, HTT ATP protect inactive[10 µM], L3MBTL1 block inactive and KDM4E inh inactive.
`Oc1ccc(CNCc2ccccc2)c2cccnc12` gave HTT ATP protect inactive[10 µM].
For CC1CCC2C(=O)N3C(CCC(C)[C@@H]3c3ccc(Br)cc3)C(=O)N2C1c1ccc(Br)cc1 (stereo partly drawn) the results were HTT ATP protect inactive[10 µM].
Screening CN(C)Cc1ccccc1-c1nc(N(C)Cc2ccco2)c2ccccc2n1 returned HTT ATP protect inactive and KDM4E inh inconclusive.
`CCN(CC)CCCN1C=C2C(=O)C(C)(OC(=O)CCc3ccccc3)C(=O)C=C2C=C1c1ccc(C#N)cc1` (stereo not drawn) gave HttQ103 aggreg inactive[9.22 µM], HTT ATP protect inactive[10 µM] and KDM4E inh inconclusive.
For CC1CCN(CC(=O)Nc2ccc(N3CCCCCC3)cc2)CC1 the results were HttQ103 aggreg inactive[9.22 µM], HTT ATP protect inactive[10 µM], L3MBTL1 block inconclusive and KDM4E inh 22.4µM.
Cc1cc(N/N=C/c2ccc(Cl)cc2)nc(NCc2ccccc2)n1 was read as HttQ103 aggreg 13µM, L3MBTL1 block inactive and KDM4E inh inactive.
`COC(=O)C1=COC(C)C2CN3CCc4c([nH]c5ccccc45)C3CC12` (stereo not drawn) gave HttQ103 aggreg 11.2µM, HTT ATP protect inactive, L3MBTL1 block inactive and KDM4E inh inactive.
Screening Cc1ccc(F)c(C2C3C=CCC(c4cccc(-c5ccc(N(C)C)cc5)c4)C3C(=O)N2Cc2ccccc2)c1 (stereo not drawn) returned HttQ103 aggreg 3.2µM, HTT ATP protect inactive[10 µM] and KDM4E inh inconclusive.
Screening COc1ccc2[nH]c3c(N4CC(C)OC(C)C4)ncnc3c2c1 (stereo not drawn) returned HttQ103 aggreg inactive, HTT ATP protect inactive and KDM4E inh inconclusive.
`NS(=O)(=O)c1ccc(-c2ccc(/C=C3\NC(=S)NC3=O)o2)cc1` gave L3MBTL1 block 13µM.
c1ccc(/C(=N/Nc2nc3ccccc3s2)c2ccccn2)cc1 was read as HTT ATP protect inactive[10 µM].
`Cc1cccc(C)c1OC[C@@H](N)C(C)C` gave HTT ATP protect inactive[1.9 µM].
Screening Oc1cccc2c(NC(=S)Nc3ccc(OC(F)F)cc3)cccc12 returned HttQ103 aggreg 13µM, HTT ATP protect inactive[10 µM], L3MBTL1 block inactive and KDM4E inh inactive.
For Oc1ccc(Cl)cc1N=Cc1sc2ccccc2c1Cl the results were HttQ103 aggreg inconclusive, HTT ATP protect 2.2µM and KDM4E inh inconclusive.
O=C(O)c1ccc(CS(=O)c2cccc(C(F)(F)F)c2)o1 (stereo not drawn) was read as HttQ103 aggreg 13µM, HTT ATP protect inactive[0.074 µM], L3MBTL1 block inactive and KDM4E inh inactive.
